Inconclusive results are not listed. A call without a number means that no potency is given here. Activity calls are given as the source filed them. The call rests on the fitted dose curve; in most records, active means well fitted cell-killing curve with a large enough effect in the repeat runs; inconclusive means weak or mixed curves, or effect the other way; inactive means flat fitted curve, though single readings scatter.
Potency means the concentration at half of the fitted maximal effect.

The experiment is described as follows: qHTS assay to identify small molecule antagonists of the androgen receptor (AR) signaling pathway using the MDA cell line - cell viability counter screen (AID 743041; further: nearly all actives have a fitted effect of over 45% in size). The note with it: MDA-kb2 viability, CellTiter-Fluor, 16 h, cells co-treated with R1881 androgen agonist; series mostly up to 70.3 µM. An excerpt: National Center for Advancing Translational Sciences [NCATS]
NIH Chemical Genomics Center [NCGC]
U.S. Environmental Protection Agency [EPA]
National Institutes of Environmental Health Sciences [NIEHS]
National Toxicology Program [NTP]
U.S. Food and Drug Administration [FDA]
Androgen receptor (AR), a nuclear hormone receptor, plays a critical role in AR-dependent prostate cancer and other androgen related diseases. Endocrine disrupting chemicals (EDCs) and their interactions with steroid hormone receptors like AR may cause disruption of normal endocrine function as well as interfere with metabolic homeostasis, reproduction, developmental and behavioral functions. To identify the compounds that inhibit AR signaling, MDA-kb2 AR-luc cell line (from ATCC, deposited by Wilson et al.) was used to screen the Tox21 10K compound library. MDA-kb2 AR-luc cell line is human breast carcinoma cell line that was stably transfected with a luciferase reporter gene under control of the MMTV promoter containing response elements for both androgen receptor (AR) and glucocorticoid receptor (GR). The cytotoxicity of the Tox21 compound library against the MDA-kb2 AR-luc cell line was tested in parallel by measuring the cell viability using CellTiter-Fluor assay (Promega, Madison, WI) in the same wells.
Tox21 Assay Protocol Summary:
MDA-kb2 AR-luc cells were dispensed at 3,000 cells/4 uL/well of culture medium into white wall/solid-bottom 1536-well plates using a Multidrop Combi (ThermoFisher Scientific, Waltham, MA) dispenser. After the assay plates were incubated at a 37C and 0% CO2 for 5 hr, 23 nL of compounds dissolved in DMSO, positive controls or DMSO only was transferred to the assay plate by a Pintool station (Kalypsys, San Diego, CA), followed by addition of 1 uL of agonist (R1881) in culture medium using a Bioraptr Flying Reagent Dispenser (FRD) workstation (Beckman Coulter, Indianapolis, IN, USA). The plates were incubated at a 37C and 0% CO2 for 16 h. After 15.5 h incubation, 1uL of CellTiter-Fluor reagent (Promega) was added using a Bioraptr FRD to each plate for measuring cytotoxicity. The fluorescence intensity was quantified on a ViewLux plate reader (PerkinElmer, Shelton, CT) following 30 min incubation at 37C and 0% CO2.
On the technique in general: In qHTS, concentration-response curves come from the screen itself.
As for `C=COCCOCCOCCOC=C`, the Potency entry was “inactive”. Under `Cc1ccsc1/C=C/C1=NCCCN1C` stands “inactive”; under `COc1nccnc1NS(=O)(=O)c1ccc(N)cc1`, “inactive”. Under `C=CCCCCCCCCCCCC` stands “inactive”.

`C=C(C)C(=O)OCCN(CC)CC`: the Potency result is “inactive”. To `CCOCCOCCOCC` belongs “inactive”. With `CC(C)CCCC(C)(C)O`, the Potency result is “inactive”. To `COC(=O)[C@@H]1[C@H]2C[C@H]3c4[nH]c5ccccc5c4CCN3C[C@@H]2CC[C@@H]1O` belongs “inactive”; to `CC1(CO)CN(c2ccccc2)NC1=O` (stereo not given), “inactive”.

As to `CCc1ccc(C=O)cc1`, the Potency entry was “inactive”. As to `Cc1cc2cc3c(C)cc(=O)oc3c(C)c2o1`, the Potency result was “inactive”. Under `CCCC(=O)C(C)=O` stands “inactive”; under `COc1ccc2c(c1OC)C(=O)O[C@@H]2[C@H]1c2c(cc3c(c2OC)OCO3)CCN1C`, “inactive”. As for `NC(CO)C(=O)NNCc1ccc(O)c(O)c1O` (stereo not given), the Potency entry was “inactive”. As to `COc1ccc(Br)c(C)c1`, the Potency result was “inactive”. Under `CCCCCCCCCCCCCC` stands “inactive”; under `COc1ccc(C2CNC(=O)C2)cc1OC1CCCC1` (stereo not given), “inactive”; under `CCOC(=O)CC(=O)c1ccccc1`, “inactive”. On to `CCOc1cc([N+](=O)[O-])c(OCC)cc1N1CCOCC1`, for which the Potency entry is “inactive”. To `CC(=O)/C=C/C1C(C)=CCC(C)C1(C)C` (stereo not given) belongs “inactive”; to `CC/C=C\CC1=C(C)CCC1=O`, “inactive”.

In the case of `COCCOCCOCCOCCOCCO`, the Potency result is “inactive”. For `Cc1cc(Cl)c(C)cc1Cl`, the Potency entry is “inactive”. Take `Nc1ncnc(Nc2ccccc2)n1`: the Potency result was “inactive”.

As to `CCOC(=O)[C@H](CCc1ccccc1)N[C@@H](C)C(=O)N1C(=O)N(C)C[C@H]1C(=O)O`, the Potency result is “inactive”. As for `CCC(C)NC(N)=O` (stereo not given), the Potency result is “inactive”. To `O=C(NCCN1CCOCC1)c1ccc(Cl)cc1` belongs “inactive”; to `CCO[Si](CCCS)(OCC)OCC`, “inactive”; to `CCCC/C=C\CCCCCCCCCC=O`, “inactive”. For the compound `Cc1nc2n(c(=O)c1CCN1CCC(c3noc4cc(F)ccc34)CC1)CCC[C@H]2O`, the Potency entry is “inactive”. To `CC(C)=O` belongs “inactive”; to `COC(=O)CCc1ccc(OCC(O)CNC(C)C)cc1` (stereo not given), “inactive”.

As for `CC(C)CCCCOC(=O)c1ccccc1C(=O)OCCCCC(C)C`, the Potency result is “inactive”. Under `CC(C)CC(C)CC(C)CC(C)COC(=O)c1ccccc1C(=O)OCC(C)CC(C)CC(C)CC(C)C` (stereo not given) stands “inactive”; under `CN=C(NC#N)Nc1ccc(C2=NNC(=O)CC2C)cc1` (stereo not given), “inactive”; under `CC(C)C(=O)OCCc1ccccc1`, “inactive”. With `CC(C)OC(=O)CCCCC(=O)OC(C)C`, the Potency entry was “inactive”. To `c1ccc2c(c1)ccc1c3ccccc3ccc21` belongs “inactive”.

`Nc1ccc([N+](=O)[O-])c(N)c1`: the Potency was 59.6 µM (active). To `CC(C)N(c1ccccc1)C(C)C` belongs “inactive”.

For the origin of these results see PubChem BioAssay (Tox21).
